Results published in article PMC5540273 (PLoS ONE, 2017).

What follows are compounds tested on T1, YANK3. Details: concentration: 1 μM,replicates: in singlicate; n = 1.
T1 construct: gene STK32C
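Also: KINOMEscan kinase panel screen.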

Point of comparison: `Cc1ccc(CC(=O)N2CCc3cc(-c4cn(C)c5ncnc(N)c45)ccc32)cc1` [GSK2634758], “%Inh” value 10%. Against it:
- Cl.c1ccc(Oc2ccc(Nc3ccnc4cc(-c5ccc(CN6CCNCC6)o5)ccc34)cc2)nc1 [GW567142] — lower, 0%
- C[C@@H]1CNc2c(sc3ccc4nc(-c5ccncc5)ccc4c23)C(=O)N1 — higher, 17%
- CCOC(=O)N1CCC(n2cnc(-c3ccc(F)cc3)c2-c2ccnc(N)n2)CC1 [SB-219952] — lower, 0%
- CC(=O)Nc1nc2cnc(Nc3cc(NC(=O)c4cccc(CC(C)(C)C#N)c4)ccc3C)nc2s1 — lower, 9%
- Cn1ccc2ncnc(Oc3ccc(NC(=O)Nc4cnn(C(C)(C)C)c4)c(Cl)c3)c21 — lower, 9%
- N#Cc1cccc(C(=O)NC2CCN(c3ccnc(Nc4ccc(F)cc4)n3)C2)c1 (stereo not shown) [GSK1379708] — the same, 10%
- Cl.Nc1n[nH]c2cc(-c3ccccn3)ccc12 [GSK2189892] — lower, 0%
- Cc1nnc(-c2ccc3occ(-c4ccc(S(C)=O)cc4)c3n2)o1 (stereo not shown) — higher, 16%
- NC(=O)c1ccc(-c2cc3ncnc(SCC(=O)O)c3s2)cc1 — lower, 0%
- Cc1cccc2c(-c3ccncc3)c(-c3ccc(F)cc3)nn12.Cl [GW461487] — higher, 22%
- CC(=O)c1c(-c2ccncc2)[nH]c(-c2ccncc2)c1C [GW493036] — lower, 9%

These compounds were tested on T2, YES. Details: concentration: 1 μM,replicates: in singlicate; n = 1.
T2 construct: gene YES1

Point of comparison: `NC(=O)c1ccc(-c2cc3ncnc(SCC(=O)O)c3s2)cc1`, “%Inh” value 0%. Against it:
- Cc1n[nH]c2cc(Nc3ccnc(Nc4cccc(CN5CCOCC5)c4)n3)ccc12 [GW682569] — higher, 22%
- Cn1ccc2ncnc(Oc3ccc(NC(=O)Nc4ccnc(C(F)(F)F)c4)c(Cl)c3)c21 — the same, 0%
- COC(=O)c1cccc(NC(=O)NC2CCN(c3ccnc(NCc4ccc(F)cc4)n3)CC2)c1 [GSK1379860] — higher, 8%
- CCn1c(-c2nonc2N)nc2cncc(Br)c21 [SB-738004] — the same, 0%
- C[C@@H]1CCN(C(=O)N2CCCC2)C[C@@H]1N(C)c1ncnc2[nH]ccc12 — the same, 0%
- O=C(NOCC1CC1)c1cc(Br)c(F)c(F)c1Nc1ccc(I)cc1Cl — the same, 0%
- C[C@@H](Oc1cc(-n2cnc3cc(-c4cnn(C)c4)ccc32)sc1C(N)=O)c1ccccc1Cl [GSK580432] — higher, 73%
- CN(c1ccc2c(c1)nc(NCc1ccc(F)cc1)n2C)c1ccnc(Nc2ccc(CS(C)(=O)=O)cc2)n1.Cl [GW813244] — higher, 7%
- NC(=O)Nc1sc(-c2ccc(F)cc2)cc1C(N)=O [GW789449] — the same, 0%
- O=C(Nc1n[nH]c2cc(-c3ccco3)ccc12)C1CC1 [SB-737447] — the same, 0%
- CCn1c(-c2nonc2N)nc2cncc(CNC3CCNCC3)c21.Cl [SB-747651] — higher, 11%
- C[C@@H]1CNc2c(sc3ccc4nc(-c5ccc(O)cc5)ccc4c23)C(=O)N1 — the same, 0%
- O=C(Nc1ccc(Oc2ccc3nc(NC(=O)C4CC4)cn3n2)c(F)c1)c1cccn(-c2ccccc2)c1=O — higher, 45%
- CS(=O)(=O)c1cccc(CNc2nc(Nc3ccc4c(c3)[C@@H]3C[C@@H]4CNC3=O)ncc2C(F)(F)F)c1 — the same, 0%
- COc1cccc(OC)c1C(=O)Nc1cccc(-c2nn3ccccc3c2-c2ccnc(Nc3cccc(F)c3)n2)c1 [GSK361065] — higher, 36%
- OCCn1cc(-c2cnc3nnn(Cc4ccc5ncccc5c4)c3n2)cn1 — the same, 0%
- CC(=O)Nc1ccc(-c2cc3ncnc(SCC(=O)O)c3s2)cc1 — the same, 0%
- CCN1CCN(CCCC(=O)Nc2n[nH]c3nc(-c4ccc(O)cc4)c(Br)cc23)CC1 [SB-731579] — the same, 0%
- O=C(Nc1cccc(Oc2ccc3nccn3n2)c1)Nc1cccc(C(F)(F)F)c1 — the same, 0%
- Nc1nccc(-c2ccc3c(N)n[nH]c3c2)n1 [GSK1034945] — the same, 0%
- COc1cc2c(Nc3ccc(NC(=O)c4ccccc4)cc3)ncnc2cc1OCCCN1CCOCC1 [GSK301329] — higher, 46%
- COC(=O)c1cccc(NC(=O)NC2CCN(c3ccnc(Nc4cc(OC)c(OC)c(OC)c4)n3)C2)c1 (stereo not shown) [GSK1379767] — the same, 0%
- COC(=O)Nc1nc2cc(Oc3ccc(NC(=O)Nc4cc(C(F)(F)F)ccc4Cl)cc3)ccc2[nH]1.Cl [GW697465] — higher, 29%
- COc1cc2ncn(-c3cc(OCC4CCCCC4)c(C(N)=O)s3)c2cc1OC [GSK204559] — higher, 4%
- CCCC(=O)Nc1n[nH]c2ncccc12 [SB-601436] — the same, 0%
- Cl.c1ccc(Oc2ccc(Nc3ccnc4cc(-c5ccc(CN6CCNCC6)o5)ccc34)cc2)nc1 [GW567142] — higher, 70%
- C[C@@H]1CNc2c(sc3ccc4nc(-c5ccncc5)ccc4c23)C(=O)N1 — the same, 0%
- CCOC(=O)N1CCC(n2cnc(-c3ccc(F)cc3)c2-c2ccnc(N)n2)CC1 [SB-219952] — higher, 10%
- CC(=O)Nc1nc2cnc(Nc3cc(NC(=O)c4cccc(CC(C)(C)C#N)c4)ccc3C)nc2s1 — higher, 17%
- Cn1ccc2ncnc(Oc3ccc(NC(=O)Nc4cnn(C(C)(C)C)c4)c(Cl)c3)c21 — the same, 0%
- Cc1ccc(CC(=O)N2CCc3cc(-c4cn(C)c5ncnc(N)c45)ccc32)cc1 [GSK2634758] — higher, 25%
- N#Cc1cccc(C(=O)NC2CCN(c3ccnc(Nc4ccc(F)cc4)n3)C2)c1 (stereo not shown) [GSK1379708] — the same, 0%
- Cl.Nc1n[nH]c2cc(-c3ccccn3)ccc12 [GSK2189892] — higher, 7%
- Cc1nnc(-c2ccc3occ(-c4ccc(S(C)=O)cc4)c3n2)o1 (stereo not shown) — the same, 0%
- Cc1cccc2c(-c3ccncc3)c(-c3ccc(F)cc3)nn12.Cl [GW461487] — higher, 11%
- CC(=O)c1c(-c2ccncc2)[nH]c(-c2ccncc2)c1C [GW493036] — higher, 17%
